From PubChem
The full list was thinned out, with hits kept by preference.
TTR transcr act: TTR transcription activators in neuroblastoma reporter cells, primary screen, cell-based, luminescence, SH-SY5Y, TTR promoter Gaussia luciferase. 100% = recombinant luciferase protein wells. activation, % at 16.7 µM. 92,000 compounds, 1.3% hits;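 active = activation above the mean of all tested compounds plus 3 SD, cut at about 9.5% in these data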;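 also: cells exposed to compounds for one day before reading; 0% = median of all test compound wells on the plate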
HuH7 TTR inh: TTR promoter reporter inhibitors in hepatoma cells, counter-screen for TTR transcription activator project, cell-based, luminescence, HuH7 hepatoma; shares compounds with TTR transcr act; HuH7 TTR promoter-Gaussia luciferase reporter; inhibition, % at 16.7 µM; 1,100 compounds, 4% hits; AID 1117279, 2014;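 active = average inhibition above the solvent-only control wells' mean plus 3 SD, cut at about 15% in these data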;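 also: 0% = cells with DMSO only and 100% = cells with inhibitor control FD; inhibitors lower well luminescence so higher value means more inhibition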
TTR act confirm: TTR transcription activators, retest, confirmation, cell-based, luminescence, SH-SY5Y, triplicate; activation, % at 16.7 µM; 1,100 tested, under 10 active; shares compounds with TTR transcr act; SHSY5Y TTR promoter Gaussia luciferase; 100% = purified Lucia enzyme wells, no cells;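 active = mean activation above a set limit taken from the earlier primary screen, cut at about 11% in these data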;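 also: 0% = DMSO-treated cells and 100% = recombinant Lucia luciferase without cells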
* marks the source's active call; other numbers are inactive results.

`COc1ccc(-n2c(SCC(=O)Nc3cc(C)on3)nc3c([nH]c4ccccc43)c2=O)cc1` gave TTR transcr act -1.0.
Screening O=C(O)CCn1cc(-c2ccc(Cl)cc2)nc1-c1ccc(Cl)nc1 returned TTR transcr act 9.7*, HuH7 TTR inh -7.6 and TTR act confirm 1.3.
Screening CCCCCCC[C@H](N)[C@H](O)C(=O)N(C)[C@@H](CCS(C)=O)C(=O)N[C@@H](Cc1ccc(O)cc1)C(=O)O (stereo partly drawn) returned TTR transcr act -0.5.
`CCN(C(=O)[C@@H](C)[C@@H](O)c1ccc(C(C)=O)cc1)c1ccccc1` gave TTR transcr act 11.3*, HuH7 TTR inh -4.1 and TTR act confirm -0.4.
Screening CCn1c(=O)cc(N2CCN(c3cccc(C(F)(F)F)c3)CC2)[nH]c1=O returned TTR transcr act 0.8.
`Cc1cccc(N(C)c2ncnc3onc(-c4ccc(F)cc4)c23)c1C` gave TTR transcr act 13.0*, HuH7 TTR inh 25.3* and TTR act confirm 0.3.
Screening O=C(Nc1c(-c2ccc(F)cc2)nc2ncccn12)C1CC1 returned TTR transcr act -0.6.
COC(=O)c1ccc(Cn2ccc3ccc(-c4ccc5ccn(C(=O)c6ccccc6OC)c5c4)cc32)cc1 was read as TTR transcr act 2.5.
`CCOCCCNC(=O)C(NC(=O)c1ccc(NC(C)=O)cc1)c1ccc(OC)cc1` (stereo not drawn) gave TTR transcr act 4.1.
Screening CCCCOCCCNC(=O)C[C@H]1C[C@@]2(C(=O)OC)C(=C[C@H](C(C)C)O[C@@H]2C2CC2)N(Cc2ccc(Cl)cc2Cl)C1=O returned TTR transcr act -0.4.
For CN(C)CCCNC(=O)c1ccc(Cl)c(S(=O)(=O)N(C)c2ccccc2)c1 the results were TTR transcr act 3.3.
`CCNc1ncnc2c1cnn2C1CCCO1` (stereo not drawn) gave TTR transcr act 10.3*, HuH7 TTR inh -8.1 and TTR act confirm 1.1.
Screening Cn1c(=O)cc(SCC(=O)NCC2CCCO2)c2ccccc21 (stereo not drawn) returned TTR transcr act 2.7.
Screening Cc1ccsc1CN(C)CC(=O)Nc1ccccc1C(=O)NC1CC1 returned TTR transcr act -1.7.
COC(=O)c1ccc(NC(=O)c2cn(-c3cccc(C)n3)cn2)cc1 was read as TTR transcr act 29.8*, HuH7 TTR inh -10.7 and TTR act confirm -0.2.
`COc1cccc(NC(=O)Cn2nnc(C(=O)NCc3cccs3)c2N)c1` gave TTR transcr act -2.1.
Screening COc1ccc(CN(C)C[C@H]2Oc3c(NC(=O)Nc4ccccc4)cccc3C(=O)N([C@H](C)CO)C[C@@H]2C)cc1 returned TTR transcr act -3.3.
Screening COc1cc(OC)cc(C(=O)Nc2ccccc2N2CCOCC2)c1 returned TTR transcr act -1.4.
For CC(NC(=O)Cn1nc(C(F)(F)F)c2c1CCC2)c1ccccc1 (stereo not drawn) the results were TTR transcr act -1.2.
`C=CCN1C(=O)[C@H](CC(=O)NCCc2ccccc2OC)[C@@]2(C(=O)OCC)CCCC=C12` gave TTR transcr act 0.9.
`CC(C)(C)C(=O)NNC(=O)c1cc(C(C)(C)C)nn1Cc1ccccc1` gave TTR transcr act -0.4.
For COc1ccccc1N1CCN(C(=O)C(Sc2ccccc2)c2ccccc2)CC1 (stereo not drawn) the results were TTR transcr act -3.2.
`c1ccc(C2CCC3(CC2)CCC3NCc2cccs2)cc1` (stereo not drawn) gave TTR transcr act 0.9.
`C[C@H]1CN([C@@H](C)CO)C(=O)Cc2cc(NC(=O)Nc3ccccc3)ccc2O[C@H]1CN(C)Cc1ccccc1` gave TTR transcr act -3.3.
For COC(=O)[C@]12CCCCC=C1N(Cc1ccc(OC)cc1)C(=O)[C@@H]2CC(=O)NCCCCc1ccccc1 the results were TTR transcr act 9.6.
`O=C1/C(=C/c2ccncc2)N=C2CCCCCN12` gave TTR transcr act 47.2*, HuH7 TTR inh -11.9 and TTR act confirm -0.1.
For Cn1cnnc1SCC(=O)Nc1ccc(F)cc1F the results were TTR transcr act 0.5.
For CC(=O)N1C[C@H]2CON(C)[C@H]2C[C@H]1c1cccc(-c2ccccc2C)c1 the results were TTR transcr act -0.6.
Screening O=C(NCc1ccc(Cl)c(Cl)c1)O[C@H]1CC[C@@]23CCCN2C(=O)CCC[C@H]3C1 returned TTR transcr act -0.1.
For Cc1ccc(C(=O)Nc2cccc(-c3nc4ncccc4o3)c2)cc1 the results were TTR transcr act -1.3.
CN1CCC(N2CCN(C3CN(Cc4ccc(F)cc4)S(=O)(=O)C3)CC2)CC1 (stereo not drawn) was read as TTR transcr act 12.2*, HuH7 TTR inh -7.4 and TTR act confirm -0.1.
CCc1cccc(C)c1NC(=O)CN1C(=O)NC(CCc2ccccc2)C1=O (stereo not drawn) was read as TTR transcr act 15.4*, HuH7 TTR inh -1.7 and TTR act confirm -1.2.
For O=C(Cn1nc(-c2ccccc2)c2ccccc21)Oc1ccccc1 the results were TTR transcr act -0.8.
`Cc1cc2nc(-c3ccc(F)cc3)c(Cc3ccccc3)n2c(C)c1Br` gave TTR transcr act 0.0.
Screening CCOC(=O)CSc1nc(C)[nH]c1[N+](=O)[O-] returned TTR transcr act 10.4*, HuH7 TTR inh -6.3 and TTR act confirm -0.9.
Screening NC(=O)c1c(N)[nH]c(C(=O)c2ccccc2)c1-c1ccccc1C(F)(F)F returned TTR transcr act -0.2.
CC(/C=C/c1ccccc1)=N/NC(=O)C(O)c1ccccc1 (stereo not drawn) was read as TTR transcr act 3.1.
Screening Clc1ccccc1OCc1nc(-c2ccncc2)no1 returned TTR transcr act -0.7.
For O=C(OCc1cn(Cc2ccc(F)cc2F)nn1)N1CCOCC1 the results were TTR transcr act -1.3.
`COc1ccc2nc(NC(=O)Cn3cnc4ccccc4c3=O)sc2c1` gave TTR transcr act -0.4.
CCN(CC)CCCNC(=S)N(Cc1ccco1)Cc1cc2cc3c(cc2[nH]c1=O)OCCO3 was read as TTR transcr act 1.2.
For O=C(Cn1c(=O)oc2ccccc21)Nc1ccc(F)cc1 the results were TTR transcr act -0.3.
For Cc1ccc(CNC(=O)COC(=O)[C@@H]2CC(O)CN2S(=O)(=O)c2ccc3c(c2)OCCO3)cc1 (stereo partly drawn) the results were TTR transcr act 3.5.
For Cc1nc(NCC2CCCO2)c2oc3ccccc3c2n1 (stereo not drawn) the results were TTR transcr act 0.4.
For Cc1ccc(N(C(=O)c2snc(C(N)=O)c2N)C(C(=O)NC2CCCC2)c2ccco2)cc1 (stereo not drawn) the results were TTR transcr act -3.1.
For COc1ccc(-c2[nH]nc3oc(=O)cc(C)c23)cc1 the results were TTR transcr act 16.1*, HuH7 TTR inh -17.5 and TTR act confirm -0.6.
Screening Cc1cc(=O)n2nc(N3CCCC(C(=O)NCc4cccc(Br)c4)C3)sc2n1 (stereo not drawn) returned TTR transcr act -0.9.
For Cc1csc(NC(=O)CCc2c(C)nc3cc(-c4ccc(Cl)cc4)nn3c2C)n1 the results were TTR transcr act 0.9.
Screening COc1ccc(C(c2nnnn2Cc2cccs2)N2CCC(C(N)=O)CC2)c(OC)c1 (stereo not drawn) returned TTR transcr act 0.7.
